Assay outcomes from PubChem.
PAFAH1B2 FP inh: inhibitors of human PAFAH1B2. P68402. recombinant PAFAH1B2, FP-rhodamine activity probe, fluorescence polarization. inhibition, % at 3.39 µM. hit rate 1.2% among 340,000. AID 492953;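 active means inhibition above the mean of all tested compounds plus 3 SD, cut at about 24% in these data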;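 further: 0% = enzyme with DMSO and 100% = wells lacking PAFAH1B2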
pPAFAH FP inh: pPAFAH (human) enzyme inhibition. recombinant pPAFAH, FP-rhodamine probe fluorescence polarization. AID 463082. hit rate 1.5% among 330,000. Q13093. inhibition, % at 3.39 µM;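 active means inhibition above the mean inhibition across the screen plus 3 SD, cut at about 25% in these data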;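 further: inhibitors block binding of the rhodamine activity-based probe so polarization drops; 0% = enzyme with DMSO and 100% = wells lacking pPAFAH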
Target sequence (Q13093 whole entry, looked up): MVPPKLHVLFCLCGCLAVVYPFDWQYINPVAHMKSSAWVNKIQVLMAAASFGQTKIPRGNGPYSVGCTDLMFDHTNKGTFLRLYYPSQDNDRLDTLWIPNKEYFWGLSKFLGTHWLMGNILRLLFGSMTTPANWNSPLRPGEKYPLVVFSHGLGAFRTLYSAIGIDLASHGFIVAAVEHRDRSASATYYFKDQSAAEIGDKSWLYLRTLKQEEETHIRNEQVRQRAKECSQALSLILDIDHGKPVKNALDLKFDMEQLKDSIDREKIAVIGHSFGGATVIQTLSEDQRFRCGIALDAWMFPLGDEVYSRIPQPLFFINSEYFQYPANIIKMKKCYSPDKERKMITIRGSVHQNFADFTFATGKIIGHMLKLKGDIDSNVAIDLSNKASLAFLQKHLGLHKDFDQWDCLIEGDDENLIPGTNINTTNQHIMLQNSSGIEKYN
PAFAH2 FP inh: inhibitors of human PAFAH2. recombinant PAFAH2, FP-rhodamine activity probe, fluorescence polarization. hit rate 0.99% among 340,000. inhibition, % at 3.39 µM. Q99487;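 active means inhibition above the mean over all tested compounds plus 3 SD, cut at about 30% in these data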;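 further: inhibitors block probe labeling of enzyme so polarization drops; 0% = enzyme with DMSO and 100% = wells lacking PAFAH2 protein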
LYPLA2 counter: LYPLA2 (human) inhibition in PME1 counter-screen. recombinant LYPLA2, FP-Rh probe fluorescence polarization. inhibition, % at 5.9 µM. hit rate 0.38% among 320,000. AID 2177;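 active means inhibition above the screen-wide mean plus 3 SD, limit set per campaign, cut at about 26% in these data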;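 further: 0% = LYPLA2 with DMSO and 100% = wells lacking LYPLA2 enzyme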
Target sequence (O95372 whole entry, looked up): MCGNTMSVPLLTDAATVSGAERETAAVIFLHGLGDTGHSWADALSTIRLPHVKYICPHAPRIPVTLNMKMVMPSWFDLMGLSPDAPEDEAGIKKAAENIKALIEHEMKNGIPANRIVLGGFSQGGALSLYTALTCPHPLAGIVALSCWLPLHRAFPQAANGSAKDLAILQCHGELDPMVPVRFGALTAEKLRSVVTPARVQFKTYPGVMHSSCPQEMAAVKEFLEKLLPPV
LYPLA1 counter: blocks human lysophospholipase 1, a PME1 counter-screen; AID 2174; hit rate 0.16% among 320,000; inhibition, % at 5.9 µM; recombinant LYPLA1, FP-Rh probe fluorescence polarization;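 active means inhibition above the mean of all tested compounds plus 3 SD, set per campaign, cut at about 14% in these data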;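 further: inhibitors block serine hydrolase probe labeling of LYPLA1 so polarization falls; 0% = enzyme with DMSO and 100% = wells lacking LYPLA1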
PAFAH1B3 FP inh: blocks human PAF acetylhydrolase 1B catalytic subunit 3 | inhibition, % at 3.39 µM | AID 492972 | hit rate 0.28% among 340,000 | Q15102 | recombinant PAFAH1B3, FP-rhodamine probe, fluorescence polarization;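 active means inhibition above the screen-wide average of all tested compounds plus 3 SD, cut at about 25% in these data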;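 further: 0% = enzyme with DMSO only and 100% = wells lacking PAFAH1B3 protein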
PAFAH2 FP conf: PAFAH2 (human) inhibition, confirmed. hit rate 65% among 2,300. shares compounds with PAFAH2 FP inh. recombinant PAFAH2, FP-rhodamine activity probe, fluorescence polarization. inhibition, % at 3.39 µM. AID 493030;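 active means mean inhibition over three repeats above a set limit taken from the earlier primary screen, cut at about 30% in these data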;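 further: inhibitor blocks binding of rhodamine activity probe so polarization falls; 0% = enzyme with DMSO and 100% = wells lacking PAFAH2 protein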
* hit, by the source's call; ! = not active in a repeat. In the library only some 2.9% were active in any assay of this set; here they are far more common.

`C/C(N)=C(/C#N)C(=O)CSc1nnc(Nc2c(C)cccc2C)s1` gave PAFAH1B2 FP inh 5, pPAFAH FP inh 17, PAFAH2 FP inh 32*!, LYPLA2 counter -2, LYPLA1 counter -5, PAFAH1B3 FP inh 17 and PAFAH2 FP conf 16.
CCOC(=O)C1NN=C(C(=O)c2ccccc2)C1c1ccc(Cl)cc1 (stereo unspecified) was read as PAFAH1B2 FP inh 3, pPAFAH FP inh 0, PAFAH2 FP inh -2, LYPLA2 counter -5, LYPLA1 counter -1 and PAFAH1B3 FP inh 2.
Screening Cc1cccnc1NC(=O)CSc1ncnc2sc(C)c(C)c12 returned PAFAH1B2 FP inh 0, pPAFAH FP inh 3, PAFAH2 FP inh 10, LYPLA2 counter 2, LYPLA1 counter -2 and PAFAH1B3 FP inh -1.
CC(C)Oc1ccc(CNC(=O)c2ccc3nc(N4CCOCC4)sc3c2)cc1 was read as PAFAH1B2 FP inh -2, pPAFAH FP inh -6, PAFAH2 FP inh 0, LYPLA2 counter 2, LYPLA1 counter -2 and PAFAH1B3 FP inh -6.
`CC(=O)NC(Cc1ccccc1C)C(=O)NC1CCN(C(=O)c2ccc(C)cc2)CC1` (stereo unspecified) gave PAFAH1B2 FP inh 3, pPAFAH FP inh 9, PAFAH2 FP inh -2, LYPLA2 counter 18, LYPLA1 counter 5 and PAFAH1B3 FP inh 2.
O=C(COC(=O)c1ccc(Cl)nc1)Nc1ccc2c(c1)OCO2 was read as PAFAH1B2 FP inh -1, pPAFAH FP inh 1, PAFAH2 FP inh 53*, LYPLA2 counter 5, LYPLA1 counter 0, PAFAH1B3 FP inh -1 and PAFAH2 FP conf 39*.
`O=S1(=O)N=C2CCCCCN2C(c2ccncc2)N1` (stereo unspecified) gave PAFAH1B2 FP inh 3, pPAFAH FP inh -1, PAFAH2 FP inh 4, LYPLA2 counter 4, LYPLA1 counter 1 and PAFAH1B3 FP inh -3.
`COc1cc(/C=C2/SC(=S)N(CC(=O)Nc3cccnc3)C2=O)cc(OC)c1OC` gave PAFAH1B2 FP inh 2, pPAFAH FP inh -8, PAFAH2 FP inh -13, LYPLA2 counter 2, LYPLA1 counter -6 and PAFAH1B3 FP inh -6.
For N#CC1=C(SCC(=O)Nc2cccc3cccnc23)NC(=O)C(C#N)C12CCCCC2 (stereo unspecified) the results were PAFAH1B2 FP inh 11, pPAFAH FP inh 9, PAFAH2 FP inh 38*, LYPLA2 counter 3, LYPLA1 counter 1, PAFAH1B3 FP inh 9 and PAFAH2 FP conf 27.
Screening O=C(Nc1cc(S(=O)(=O)N2CCOCC2)ccc1O)c1ccco1 returned PAFAH1B2 FP inh 4, pPAFAH FP inh 5, PAFAH2 FP inh 57*, LYPLA2 counter -6, LYPLA1 counter -1, PAFAH1B3 FP inh 3 and PAFAH2 FP conf 44*.
For COc1ccccc1C(=O)OCC(=O)NC1CCCC1 the results were PAFAH1B2 FP inh 11, pPAFAH FP inh 5, PAFAH2 FP inh 38*, LYPLA2 counter 7, LYPLA1 counter 4, PAFAH1B3 FP inh 6 and PAFAH2 FP conf 22.
Cc1nn(CC(=O)c2ccccc2)c(=O)c2nn(-c3ccccc3F)c(C)c12 was read as PAFAH1B2 FP inh 4, pPAFAH FP inh 6, PAFAH2 FP inh 0, LYPLA2 counter 6, LYPLA1 counter 2 and PAFAH1B3 FP inh 1.
`CC1CCCC(C)N1/N=C/c1ccc([N+](=O)[O-])cc1` (stereo unspecified) gave PAFAH1B2 FP inh 5, pPAFAH FP inh -1, PAFAH2 FP inh -2, LYPLA2 counter 2, LYPLA1 counter -5 and PAFAH1B3 FP inh 11.
`COc1ccc(CNC(=O)COc2cc(O)c3c(c2)OC(C)(C)CC3=O)cc1` gave PAFAH1B2 FP inh 4, pPAFAH FP inh 1, PAFAH2 FP inh 4, LYPLA2 counter 2, LYPLA1 counter 3 and PAFAH1B3 FP inh 12.
`O=c1oc(-c2ccc([N+](=O)[O-])cc2)nc2ccccc12` gave PAFAH1B2 FP inh -5, pPAFAH FP inh 4, PAFAH2 FP inh 74*, LYPLA2 counter -4, LYPLA1 counter 1, PAFAH1B3 FP inh 3 and PAFAH2 FP conf 82*.
For O=C(c1cc(-c2cccs2)nc2ccccc12)N1CCN(S(=O)(=O)c2ccccc2)CC1 the results were PAFAH1B2 FP inh 17, pPAFAH FP inh 3, PAFAH2 FP inh -5, LYPLA2 counter -8, LYPLA1 counter -5 and PAFAH1B3 FP inh -7.
For O=C(Cc1cccs1)Nc1ccccn1 the results were PAFAH1B2 FP inh 2, pPAFAH FP inh 5, PAFAH2 FP inh 8, LYPLA2 counter -1, LYPLA1 counter -1 and PAFAH1B3 FP inh -8.
`O=C(COC(=O)/C=C/c1ccccc1)Nc1cc(C(F)(F)F)ccc1N1CCOCC1` gave PAFAH1B2 FP inh -1, pPAFAH FP inh 4, PAFAH2 FP inh 56*, LYPLA2 counter 2, LYPLA1 counter -1, PAFAH1B3 FP inh 4 and PAFAH2 FP conf 57*.
O=C(COC(=O)c1ccc(O)cc1)Nc1cccc(S(=O)(=O)NC2=NCCCCC2)c1 was read as PAFAH1B2 FP inh 3, pPAFAH FP inh 5, PAFAH2 FP inh 39*, LYPLA2 counter -1, LYPLA1 counter -1, PAFAH1B3 FP inh 2 and PAFAH2 FP conf 43*.
For CC(=O)Nc1ccc(C(=O)OCC(=O)c2ccc(F)cc2)cc1 the results were PAFAH1B2 FP inh 5, pPAFAH FP inh -9, PAFAH2 FP inh 38*, LYPLA2 counter -2, LYPLA1 counter -1, PAFAH1B3 FP inh 5 and PAFAH2 FP conf 36*.
`O=C(COC(=O)/C=C/c1ccccc1)Nc1ccccc1Br` gave PAFAH1B2 FP inh 3, pPAFAH FP inh 9, PAFAH2 FP inh 64*, LYPLA2 counter -4, LYPLA1 counter 1, PAFAH1B3 FP inh -3 and PAFAH2 FP conf 54*.
Cc1oc2c(c1C(=O)NC(Cc1c[nH]c3ccccc13)C(=O)O)CCCC2 (stereo unspecified) was read as PAFAH1B2 FP inh 4, pPAFAH FP inh 8, PAFAH2 FP inh 39*, LYPLA2 counter -2, LYPLA1 counter -1, PAFAH1B3 FP inh 4 and PAFAH2 FP conf 15.
Screening CCOc1ccc(S(=O)(=O)N2CCN(C(=O)c3ccc(-n4cncn4)c([N+](=O)[O-])c3)CC2)cc1 returned PAFAH1B2 FP inh -1, pPAFAH FP inh 5, PAFAH2 FP inh 4, LYPLA2 counter 6, LYPLA1 counter 0 and PAFAH1B3 FP inh 1.
COc1cc(OC)c(C(=O)OCC(=O)NCC2CCCCC2)cc1OC was read as PAFAH1B2 FP inh 1, PAFAH2 FP inh 51*, PAFAH1B3 FP inh -5 and PAFAH2 FP conf 43*.
Screening O=C(COC(=O)CC1CC2CCC1C2)Nc1ccc(Cl)c(S(=O)(=O)N2CCOCC2)c1 (stereo unspecified) returned PAFAH1B2 FP inh 5, pPAFAH FP inh 9, PAFAH2 FP inh 69*, LYPLA2 counter -8, LYPLA1 counter -3, PAFAH1B3 FP inh -3 and PAFAH2 FP conf 59*.
